IL-1B inflam inh = blocks inflammasome-driven IL-1 beta release; THP-1 LPS/ATP IL-1B secretion, AlphaLISA, 16 h; hits give low values; activity change, % at 57.5 µM; 360,000 tested, 4.7% active; in the data active means activity change below about -50%; inconclusive means mostly about -30% to -49%; further: on the % scale 0 is the no-effect control and ±100 the full control effect
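Secreted IL-1B measured by AlphaLISA bead assay after 16 h compound exposure of THP-1 cells; compounds (final up to 57.5 uM) added 1 h before LPS (250 ng/mL) and ATP (1.25 mM) stimulation; lower signal means less secretion.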
KB-3-1 tox = KB-3-1 parental cell cytotoxicity; Potency, µM (doses to about 46.1 µM), usual class: cytotoxic; KB-3-1 viability, CellTiter-Glo ATP luminescence, 72 h; 400,000 tested, 1.4% active; further: potency means the concentration at half of the fitted maximal effect; on the % scale 0 is the no-effect control and ±100 the full control effect; nearly all actives have a fitted effect of over 60% in size
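KB-3-1 cells, DMEM (no phenol red) + 10% FBS; compound by pin transfer, 72 h, 37 °C. Readout: CellTiter-Glo luminescence after 10 min. Data normalized, curve-fitted.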
KB-V1 MDR tox = kills drug-selected multidrug resistant KB-V1 cells. KB-V1 MDR cells viability, CellTiter-Glo, 72 h. AID 1347076. Potency, µM (highest dose often 46.1 µM), actives largely listed as cytotoxic. 400,000 tested, 3.4% active; further: potency means the concentration at half of the fitted maximal effect; on the % scale 0 is the no-effect control and ±100 the full control effect; nearly all actives have a fitted effect of over 60% in size
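KB-V1 cells (P-gp-expressing MDR subline of KB-3-1) in phenol-red-free DMEM with 10% FBS were exposed to library compounds over a concentration series for 72 h at 37 degrees C. Viability read by CellTiter-Glo luminescence; concentration-effect curves fitted after normalization.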
SW480 rereplic = DNA re-replication induction in SW480 cells; 340,000 tested, 1.8% active; AID 624297; Potency, µM (doses to about 46.1 µM), for the others: top-dose re-replication activation, usual class: activators; SW480 DNA re-replication, Hoechst DNA content imaging, 48 h; further: potency means the concentration at half of the fitted maximal effect; % of control where 0% means no effect; nearly all actives have a fitted effect of over 55% in size
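Per well, 250 cells were exposed to pinned compound for 48 hr. Nuclear DNA was visualised with Hoechst (40 min, 37 C) and total object intensity recorded by fluorescence scanning.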
MCF10A rerep = induces DNA re-replication in MCF 10a normal breast cells. AID 624296. MCF 10A DNA re-replication, Hoechst nuclear intensity, 48 h. Potency, µM (titrated, usually from 46.1 µM), for the others: at the top dose activity, positive = re-replication, actives largely listed as activators. 350,000 tested, 2.9% active; further: potency means the concentration at half of the fitted maximal effect; % of control where 0% means no effect; nearly all actives have a fitted effect of over 50% in size
Numbers without * were called inactive; ! = not confirmed by another sample; [ ] = dose if it differs, or a comment. Sampled rows, rich in hits. Any-hit rate of the full collection: about 9.9%. Unless noted, the call rests on the fitted dose curve; in most records, active means well fitted curve in the direction sought with a large enough effect; inconclusive means small, poorly fitted or top-dose-only effect, or another doubt; inactive means no such curve, though single readings can be large; an effect the other way counts as inactive or inconclusive.

Screening O=C(Nc1ccc(N2CCOCC2)c(Cl)c1)c1ccc(Br)o1 returned IL-1B inflam inh -74*, KB-3-1 tox inactive, KB-V1 MDR tox inconclusive, SW480 rereplic 1% and MCF10A rerep 6%.
Screening CC1(C)CC(N2CCOCC2)=CC(=S)N1 returned IL-1B inflam inh 25, KB-3-1 tox inactive and KB-V1 MDR tox inactive.
`COc1ccc(C2C3=C(CC(C)(C)CC3=O)N(C)C3=C2C(=O)CC(C)(C)C3)cc1` gave IL-1B inflam inh -15, KB-3-1 tox inactive, KB-V1 MDR tox inconclusive, SW480 rereplic 9%[1.84 µM] and MCF10A rerep 1%.
Screening COc1ccc(C(=O)N2CCN(C(=O)c3ccc(-c4ccccc4)cc3)CC2)cc1OC returned IL-1B inflam inh -9, KB-3-1 tox inactive, KB-V1 MDR tox inactive, SW480 rereplic -2% and MCF10A rerep 28%.
For C/C(=C\c1ccccc1F)C(=O)c1c(C)cc(C)[nH]c1=O the results were IL-1B inflam inh -68*, KB-3-1 tox inactive, KB-V1 MDR tox inactive, SW480 rereplic -1% and MCF10A rerep -39%.
Cn1c(SCC(=O)NC2CCCc3ccccc32)nnc1C1CC1 (stereo unspecified) was read as IL-1B inflam inh 4, KB-3-1 tox inactive, KB-V1 MDR tox inactive, SW480 rereplic 29% and MCF10A rerep 1%.
Screening Cn1c(CNC(=O)CCNC(=O)c2cccc(Cl)c2)cc(=O)n(C)c1=O returned IL-1B inflam inh -4, KB-3-1 tox inactive, KB-V1 MDR tox inactive, SW480 rereplic -5% and MCF10A rerep -1%.
O=C(CC1Nc2cccc3cccc(c23)NC1=O)Nc1ccccc1 (stereo unspecified) was read as IL-1B inflam inh -63*, KB-3-1 tox inactive, KB-V1 MDR tox inactive, SW480 rereplic -2% and MCF10A rerep 4%.
`O=CNc1ccc(/C=C/c2ccnc3ccccc23)cc1` gave KB-3-1 tox inactive and KB-V1 MDR tox inactive.
For Cc1ccc(OCCCC(=O)Nc2sc3c(c2C(N)=O)CCCC3)cc1 the results were KB-3-1 tox inactive and KB-V1 MDR tox inactive.
Screening O=C(Nc1nnc([C@@H]2C[C@H](O)[C@@H](CO)O2)s1)c1c(F)cccc1F returned IL-1B inflam inh -56*, KB-3-1 tox inactive and KB-V1 MDR tox inactive.
`COc1ccc(CN2C(=O)C(CC(C)C)Nc3ncnc(N4CCN(c5ccccc5)CC4)c32)cc1` (stereo unspecified) gave IL-1B inflam inh -62*!, KB-3-1 tox inconclusive, KB-V1 MDR tox inactive, SW480 rereplic inconclusive and MCF10A rerep -6%.
For Cc1ccc(S(=O)(=O)N2CCC(=O)N([C@H](COCc3ccc(Cl)cc3)Cc3ccccc3)CC2)cc1 the results were IL-1B inflam inh -13, KB-3-1 tox inconclusive and KB-V1 MDR tox inactive.
`COc1ccc(-c2c(-c3ccc4c(c3)OCO4)noc2-c2ccsc2)cn1` gave KB-3-1 tox inactive and KB-V1 MDR tox inconclusive.
Cc1ccc(CNCCC2=CCCCC2)cc1 was read as IL-1B inflam inh -69*, KB-3-1 tox inconclusive, KB-V1 MDR tox inconclusive, SW480 rereplic inconclusive and MCF10A rerep 21%.
COc1cc2c(cc1NC(=O)COC(=O)[C@@H](NS(=O)(=O)c1cccc(Cl)c1)C(C)C)oc1ccccc12 was read as IL-1B inflam inh 0, KB-3-1 tox inactive, KB-V1 MDR tox 23µM*, SW480 rereplic 15% and MCF10A rerep 7%.
Screening COc1cccc(C(=O)N2CCCC(c3nc(-c4cccs4)no3)C2)c1 (stereo unspecified) returned IL-1B inflam inh 11, KB-3-1 tox inactive, KB-V1 MDR tox 4.1µM*, SW480 rereplic 1% and MCF10A rerep 7%.
Screening COC(=O)[C@@]12C[C@@H](CC(=O)NCc3ccc(C)o3)C(=O)N(Cc3ccccc3)C1=CCC(C)(C)C2 returned IL-1B inflam inh -5, KB-3-1 tox inactive and KB-V1 MDR tox 18µM*.
FC(F)(F)c1cc(-c2ccccc2)nc(NCC2CCCO2)n1 (stereo unspecified) was read as IL-1B inflam inh 7, KB-3-1 tox inactive, KB-V1 MDR tox inactive, SW480 rereplic 0% and MCF10A rerep 22%.
For COc1ccc(/C=C/C(=O)C(C(N)=O)=C2SCCS2)cc1 the results were IL-1B inflam inh inconclusive, KB-3-1 tox inconclusive, KB-V1 MDR tox inconclusive, SW480 rereplic 9% and MCF10A rerep 15%.

Screening results as filed in PubChem.
